PNC assembly inh: High Content Assay for Compounds that inhibit the Assembly of the Perinucleolar Compartment. PC3M PTB-GFP, PNC prevalence imaging, 16 h; stronger effect = lower value. activity change (PNC), negative = inhibition, % at 10 µM. actives 3.1% (n = 140,000). AID 2417, 2010;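 active = readout at or below -70, meaning at least 70% loss of cells showing the perinucleolar compartment, a nuclear body marking cancer cells; inconclusive = readout between -30 and a set limit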
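Read-out is percentage of cells bearing a perinucleolar compartment, from automated 20x imaging of fixed, Hoechst-stained PC3M PTB-GFP cells. Cells were seeded 4 h, then exposed 16 h to compound (23 nl of library stock) in duplicate plates.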
ALDH1A1 inh: qHTS Assay for Inhibitors of Aldehyde Dehydrogenase 1 (ALDH1A1); AID 1030, 2008; Aldehyde dehydrogenase 1A1 (Homo sapiens), P00352; Purified ALDH1A1, NADH fluorescence, propionaldehyde substrate; Potency, µM (highest dose often 75.3 µM), actives largely listed as inhibitors; actives 7.3% (n = 220,000)
Target sequence (P00352 whole entry, looked up): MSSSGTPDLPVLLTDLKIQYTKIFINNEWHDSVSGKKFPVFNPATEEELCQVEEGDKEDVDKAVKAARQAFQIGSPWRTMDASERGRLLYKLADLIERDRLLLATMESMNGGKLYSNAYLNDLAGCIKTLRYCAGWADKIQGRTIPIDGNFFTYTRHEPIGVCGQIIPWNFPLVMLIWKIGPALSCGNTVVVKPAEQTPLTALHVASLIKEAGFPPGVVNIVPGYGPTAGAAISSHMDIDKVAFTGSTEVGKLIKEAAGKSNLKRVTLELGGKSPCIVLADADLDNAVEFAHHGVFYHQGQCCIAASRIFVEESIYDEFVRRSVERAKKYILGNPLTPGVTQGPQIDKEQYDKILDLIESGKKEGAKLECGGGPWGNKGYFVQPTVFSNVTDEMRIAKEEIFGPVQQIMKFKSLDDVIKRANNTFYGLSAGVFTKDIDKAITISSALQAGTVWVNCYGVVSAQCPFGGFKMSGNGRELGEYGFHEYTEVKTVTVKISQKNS
HPGD inh: qHTS Assay for Inhibitors of HPGD (15-Hydroxyprostaglandin Dehydrogenase). Potency, µM, actives largely listed as inhibitors. purified HPGD, NADH fluorescence kinetic, PGE2 substrate. actives 4.3% (n = 150,000). 15-hydroxyprostaglandin dehydrogenase [NAD(+)] (Homo sapiens), P15428
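NADH formation kinetics: reaction with 30 uM PGE2 and 1 mM NAD+ (final), 20 nM enzyme, Tris-HCl pH 8 with Tween 20, after 15 min compound preincubation at room temperature. Fluorescence change, last versus first of five reads.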
Large screens that a line does not name were inactive. An excerpt weighted towards active compounds, which were near 11% of everything screened. Unless noted, calls come from the whole dose curve; as a rule, active = well fitted inhibition curve with a large enough effect (not every such curve was filed as active); inconclusive = small, poorly fitted or top-dose-only effect, or another doubt; inactive = no such curve, though single readings can be large or run the other way.

O=C(O)/C=C/C(=O)Nc1ccccc1C(=O)Nc1ccccc1	none
Cc1ccc(-n2c(-c3cnccn3)n[nH]c2=S)cc1	none (no result: PNC assembly inh, HPGD inh)
Cc1ccc(NC(=O)Cn2c(=O)cnc3ccccc32)cc1S(=O)(=O)N(C)C	PNC assembly inh inconclusive, ALDH1A1 inh 14µM
N#CC1=C(N)Oc2n[nH]c(-c3ccccc3)c2C1c1ccsc1 (stereo not drawn)	none
CCOC(=O)CSc1nnc(CSc2nc3ccccc3s2)n1C	PNC assembly inh -97, ALDH1A1 inh inconclusive
CCOC(=O)c1[nH]c2ccccc2c1NC(=O)c1ccc(S(=O)(=O)N2CCCCC2)cc1	PNC assembly inh inconclusive
CCc1ccc(NC2CC(=O)N(CCc3ccc(OC)c(OC)c3)C2=O)cc1 (stereo not drawn)	ALDH1A1 inh 3.2µM (no result: PNC assembly inh, HPGD inh)
C/C(=N/OC(=O)c1ccc(Cl)cc1Cl)c1oc(C)nc1C	none (no result: PNC assembly inh, HPGD inh)
CCCNS(=O)(=O)c1cccc(C(=O)NC2CCCc3ccccc32)c1 (stereo not drawn)	none
O=C(Nc1ccccc1)C1=C[C@@H](c2ccc(Br)cc2)C[C@@H](OCCCCO)O1	ALDH1A1 inh 7.9µM (no result: PNC assembly inh, HPGD inh)
CCN1C(=O)CC(NCc2ccc3c(c2)OCO3)C1=O (stereo not drawn)	none
CCOc1ccc(OCC)c(NS(=O)(=O)c2ccc3c(c2)CCN3C(=O)C2CCC2)c1	PNC assembly inh -85
C=CCn1c(SCC(=O)c2ccc(Cl)cc2)nnc1-c1ccc2c(c1)OCO2	ALDH1A1 inh inconclusive, HPGD inh 8.9µM
CCOC(=O)c1cc(CC)sc1NC(=O)c1cc([N+](=O)[O-])ccc1N1CCOCC1	PNC assembly inh -84, ALDH1A1 inh inconclusive
Cc1nn(-c2ccccc2)c(C)c1/C=N/n1c(-c2ccc(Cl)cc2)n[nH]c1=S	ALDH1A1 inh inconclusive, HPGD inh inconclusive
O=C(/C=C/c1ccccn1)c1ccc(Br)cc1O	PNC assembly inh inconclusive
CCOc1ccc2nc(SCC(=O)NC(=O)NCc3ccco3)[nH]c2c1	PNC assembly inh inconclusive
COc1ccc(-c2cc(C(=O)N3CCOCC3)c3cc(C)ccc3n2)cc1	ALDH1A1 inh inconclusive, HPGD inh inconclusive
O=C(CCN1CCC(c2ccccc2)C1)c1ccc2c(c1)OCCO2 (stereo not drawn)	PNC assembly inh inconclusive, ALDH1A1 inh 0.11µM
CCCN1C/C(=C/c2cccc([N+](=O)[O-])c2)C(=O)/C(=C/c2cccc([N+](=O)[O-])c2)C1	ALDH1A1 inh 20µM
Cc1nc(SCC(=O)O)c2oc3ccccc3c2n1	HPGD inh 17.8µM
CC(C)CSc1nc2c(c(=O)[nH]c(=O)n2C)n1CC(O)COc1cccc2ccccc12 (stereo not drawn)	ALDH1A1 inh 18µM, HPGD inh 13µM
CN/S(=N/S(=O)(=O)c1ccccc1)c1ccc(C)cc1 (stereo not drawn)	none
Cc1ccc(S(=O)(=O)N2CCC(=O)N(CCOCc3ccc(F)cc3)CC2)cc1	ALDH1A1 inh inconclusive
CC(NCc1ccc2c(c1)OCO2)C(=O)N1CCc2ccccc21 (stereo not drawn)	none
COc1ccc(N2C=C3C(=O)C(C)(OC(=O)C4CCCC4)C(=O)C=C3C=C2c2ccsc2)cc1 (stereo not drawn)	ALDH1A1 inh inconclusive (no result: PNC assembly inh)
COc1ccc2c(c1)-c1nc(NC(=O)c3ccco3)sc1CC2	ALDH1A1 inh inconclusive
CCN1/C(=C2\SC(=S)N(Cc3ccccc3)C2=O)Sc2ccccc21	PNC assembly inh inconclusive
S=C(NCc1cccnc1)Nc1cc(Cl)cc(Cl)c1	none (no result: PNC assembly inh, HPGD inh)
CN([C@@H](Cc1ccc(OS(=O)(=O)c2cccc3cnccc23)cc1)C(=O)N1CCN(c2ccccc2)CC1)S(=O)(=O)c1cccc2cnccc12	PNC assembly inh inconclusive
Cc1ccc(C(=O)N2CCOCC2)cc1[N+](=O)[O-]	none
Cc1cccn2c(=O)c(/C=N/O)c(N3CCCCC3)nc12	ALDH1A1 inh inconclusive, HPGD inh 2µM
O=C(OCC(F)(F)F)[C@H](O)[C@@H](O)C(=O)OCC(F)(F)F	none (no result: PNC assembly inh)
Cc1ccc(S(=O)(=O)CCC(=O)OCn2nnc3ccccc3c2=O)cc1	none (no result: PNC assembly inh, HPGD inh)
COc1ccc(NC(=O)CNc2cc(S(=O)(=O)N3CCOCC3)ccc2NCC2CCCO2)cc1 (stereo not drawn)	ALDH1A1 inh 7.1µM (no result: PNC assembly inh, HPGD inh)
CCc1ccc(OCCCC(=O)Nc2nccs2)cc1	none (no result: PNC assembly inh, HPGD inh)
CN(C)S(=O)(=O)CC12CCC(CC1=O)C2(C)C (stereo not drawn)	PNC assembly inh inconclusive
O=C(CCN1CCC(c2ccccc2)C1)c1ccccc1 (stereo not drawn)	ALDH1A1 inh 1.4µM
CCOC(=O)C1=C(C)NC(=S)N(C=O)C1c1ccccc1 (stereo not drawn)	ALDH1A1 inh 2µM (no result: PNC assembly inh, HPGD inh)
COc1ccc(C(=O)NNC(=O)CSc2nnc(C)n2CC2CCCO2)cc1 (stereo not drawn)	none (no result: PNC assembly inh, HPGD inh)
